Assay [1] in a line: qHTS assay for measurement of the activity of small molecule inhibitors on Zika virus induced Caspase-3 activity in human iPSC derived neural progenitor cells (hNPCs) (AID 1224857). Further: nearly all actives have a fitted effect of over 65% in size. The settings on record: hNPCs ZIKV-induced caspase-3/7, Caspase-Glo luminescence, 6 h; series mostly up to 45.7 µM. An outline of the steps: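 Zika virus (2 FFU/cell) infection of human iPSC-derived NPCs, 6 h, following 1 h compound preincubation. Read-out: Caspase-Glo 3/7 luminescence.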

Assay [2] can be described thus: qHTS assay for measurement of the activity of small molecule inhibitors on Zika virus induced Caspase-3 activity in human astrocytoma cells (AID 1224859). To be noted: SNB-19 ZIKV-induced caspase-3/7, luminescence, 6 h; series mostly up to 45.7 µM. An outline of the steps: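 Caspase activation in ZIKV-infected SNB-19 cells (2 FFU/cell, 6 h) measured by Caspase-Glo 3/7 luminescence after 30 min RT; compound pre-incubated 1 h; normalised to uninfected and infected controls.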
(In qHTS, concentration-response curves come from the screen itself.)

A short description of assay [3]: qHTS assay to identify small molecule inhibitors of chordoma cells - UCH-1 (AID 1259355). Further: nearly all actives have a fitted effect of over 55% in size. The settings on record: UCH-1 chordoma viability, CellTiter-Glo, 48 h, combination, with auranofin plus four topoisomerase inhibitors; series mostly up to 46.1 µM. An outline of the steps:
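Cells (800/well) were seeded and left overnight at 37 C, 5% CO2, then treated with drugs at 15 concentrations plus a combination mix of auranofin, camptothecin, doxorubicin, rubitecan and topotecan. Viability after 48hr was read by CellTiter-Glo luminescence.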

Assay [4] is described as follows: qHTS assay to identify small molecule inhibitors of chordoma cells - UCH-2 (AID 1259356). The settings on record: UCH-2 chordoma viability, CellTiter-Glo ATP luminescence, 48 h; series mostly up to 46.1 µM.
The nature of assay [5]: qHTS profiling of the MIPE4 collection as inhibitors of Plasmodium falciparum (3D7) proliferation (AID 743344; call rule not given here). The settings on record: P. falciparum 3D7 in erythrocytes, SYBR Green DNA fluorescence, 72 h; at 28.5 µM (top of the series) unless noted. An outline of the steps: (§1)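 Erythrocytes infected with P. falciparum (0.3% parasitemia, 2.5% hematocrit) incubated with compounds 72 h at 37 C, 5% CO2. Lysis with saponin/Triton buffer containing SYBR Green I, overnight at room temperature in the dark; DNA fluorescence (485/535 nm) normalised to 0.29 uM artemisinin and DMSO.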

A short description of assay [6]: qHTS profiling of the MIPE4 collection as inhibitors of Plasmodium falciparum (DD2) proliferation (AID 743345; call rule not given here). The settings on record: P. falciparum Dd2 in erythrocytes, SYBR Green DNA, 72 h; at 28.5 µM (top of the series) unless noted. An outline of the steps: as §1
Assay [7] can be described thus: qHTS profiling of the MIPE4 collection as inhibitors of Plasmodium falciparum (DD2) proliferation (Rep 2) (AID 743346; call rule not given here). The settings on record: P. falciparum Dd2 in erythrocytes, SYBR Green DNA, 72 h; at 28.5 µM (top of the series) unless noted. An outline of the steps:
as §1

Assay [8] can be described thus: qHTS profiling of the MIPE4 collection as inhibitors of Plasmodium falciparum (HB3) proliferation (AID 743347; call rule not given here). To be noted: P. falciparum HB3 in erythrocytes, SYBR Green DNA, 72 h; at 28.5 µM (top of the series) unless noted. From the text: Plasmodium falciparum is a virulent malarial parasite that kills 1-2 million people worldwide each year. Transmitted by mosquitoes, the sporozoite form of the parasite enters the blood stream to infect hepatocytes, where they become merozoites that infect red blood cells (erythrocytes). Within erythrocytes, merozoites begin a […] cycle of growth and division, after which the parasite is released to infect new red blood cells. Gametocytes, which form within erythrocytes as well, circulate in the bloodstream and are ingested by the mosquito, thereby completing the life cycle. To profile malarial isolates for differential chemical responses and to identify inhibitors of malarial growth, an assay that measures P. falciparum growth and replication within erythrocytes was employed. This assay uses a DNA binding fluorescent dye (SYBR Green) to detect parasite DNA following cell lysis. Because mature erythrocytes lack DNA, only Plasmodium-derived DNA is detected.
The SYBR Green viability assay was adapted from a method described previously (Plouffe et al., 2008). For screening 3 ul culture medium was dispensed into 1536 well black clear bottom plates (Aurora Biotechnologies) using a Multidrop Combi (Thermo Fisher Scientific Inc.), 23 nL compounds in DMSO were added by a pin tool (Kalypsys), and 5 ul of erythrocytes infected with P. falciparum (0.3% parasitemia, 2.5% hematocrit final concentration) were added. The plates were incubated at 37 C in a humidified incubator in 5% CO2 for 72 h, and 2 ul lysis buffer (20 mM Tris HCl, 10 mM EDTA, 0.16% saponin, 1.6% triton X, 10X SYBR Green I supplied as 10,000X […] by Invitrogen) was added to each well. The plates were mixed for 25 sec with gentle shaking and incubated overnight at room temperature in the dark. The following morning, fluorescence intensity at 485(14) nm excitation and 535(25) nm emission wavelengths was measured on an EnVision (Perkin Elmer) plate reader. Plate reads were normalized relative to the control inhibitor (0.29 uM artemisinin) and vehicle (DMSO) wells present on each plate and then corrected by an algorithm using vehicle-only control plates at the beginning and end of the compound plate stack.

We go through 26 molecules from PubChem BioAssay (NCATS).

Inconclusive results are not listed. A call without a number means that no potency is given here. Active and inactive are the calls of the source. Unless noted, the call rests on the fitted dose curve; in most records, active means well fitted curve in the direction sought with a large enough effect; inconclusive means small, poorly fitted or top-dose-only effect, or another doubt; inactive means no such curve, though single readings can be large; an effect the other way counts as inactive or inconclusive. Numbered stars: 1 amine (or outer) side, 2 acyl side, 3 side chain; on linkers, the order of the positions; unused ones are H or OH. Bridge positions count the residues as written; N and C are the ends. Square brackets hold non-standard residues; d marks the D form. Peptide text beside a SMILES is read from it. I, II: the chains in the order shown. Actinocin(9to1) = Cc1c2oc3c(C)ccc(C(=O)[*:1])c3nc-2c(C(=O)[*:2])c(N)c1=O; NMeV = CN[C@H](C(=O)O)C(C)C; Sar = CNCC(=O)O

Take `CC(C)COC(=O)OCN1C(=O)CN(CCN2CC(=O)N(COC(=O)OCC(C)C)C(=O)C2)CC1=O`: the molecule was called inactive in assay [1] and in assay [2]. The Potency entry in assay [3] and in assay [4] was “inactive” in each case.

In the case of `O=C(Nc1ccc(Cl)c(Cl)c1)C1CC1`, the result in assay [1] and in assay [2] was inactive. Moreover, the Potency result in assay [3] and in assay [4] was “inactive” in each case.

In the case of `OC[C@@H](O)[C@@H](O[C@@H]1O[C@H](CO)[C@H](O)[C@H](O)[C@H]1O)[C@H](O)[C@@H](O)CO`, the molecule was classed as inactive in assay [1] and in assay [2]. In addition, the Potency result in assay [3] and in assay [4] was “inactive” throughout.

As to `O=C(Nc1ccc(Oc2ccc(Cl)cc2)c(Cl)c1)c1cc(I)cc(I)c1O`, the outcome in assay [1] and in assay [2] was inactive. The Potency result in assay [3] and in assay [4] was “inactive” in each case.

Turning to `C[C@@H]1C[C@H]2[C@@H]3C[C@H](F)C4=CC(=O)C(Cl)=C[C@]4(C)[C@@]3(F)[C@@H](O)C[C@]2(C)[C@@]1(O)C(=O)CO`, the call in assay [1] and in assay [2] was inactive. In addition, in assay [4], the Potency result is “inactive”.

For `COc1c(C)c2c(c(O)c1C/C=C(\C)CCC(=O)O)C(=O)OC2`, the molecule was called inactive in assay [1] and in assay [2]. The Potency result in assay [4] was “inactive”.

For the molecule `CN(C)CC/C=C1\c2ccccc2Sc2ccc(Cl)cc21`, the molecule was called inactive in assay [1] and in assay [2]. The Potency result in assay [4] is “inactive”.

Consider `Cc1cccc(C)c1NC(=O)CN1CCN(CCCC(c2ccc(F)cc2)c2ccc(F)cc2)CC1`, for which the parasite growth, % of DMSO control in assay [5] stood at 13.4%. In assay [6], this molecule yielded a parasite growth remaining, % of DMSO control (lower = more inhibition) of 52.4%. The parasite growth, % of control (lower = inhibition) in assay [7] was 19.6%. In assay [8], the growth, % of control was found to be 8.04%. Also, the molecule was classed as inactive in assay [1] and in assay [2]. In addition, the Potency entry in assay [3] and in assay [4] was “inactive” each time.

For the molecule `CC(O)C(=O)O` (stereo not drawn), the molecule was called inactive in assay [1] and in assay [2]. Further, in assay [4], the Potency entry was “inactive”.

Regarding `Cc1c2oc3c(C)ccc(C(=O)N[C@@H]4C(=O)N[C@H](C(C)C)C(=O)N5CCC[C@H]5C(=O)N(C)CC(=O)N(C)[C@@H](C(C)C)C(=O)O[C@@H]4C)c3nc-2c(C(=O)N[C@@H]2C(=O)N[C@H](C(C)C)C(=O)N3CCC[C@H]3C(=O)N(C)CC(=O)N(C)[C@@H](C(C)C)C(=O)O[C@@H]2C)c(N)c1=O` (I: T[dV]P[Sar][NMeV] / II: T[dV]P[Sar][NMeV]; ester I:1-I:C, II:1-II:C; linker I:N-II:N via Actinocin(9to1)), the molecule was called inactive in assay [1] and in assay [2]. In addition, the Potency entry in assay [4] was “inactive”.

In the case of `Oc1cc(O)c2c(c1)O[C@H](c1ccc(O)c(O)c1)[C@H](O)C2`, the result in assay [1] and in assay [2] was inactive. In assay [4], the Potency entry is “inactive”.

Turning to `COCc1c(C(C)C)nc(C(C)C)c(/C=C/[C@@H](O)C[C@@H](O)CC(=O)O)c1-c1ccc(F)cc1`, the outcome in assay [1] and in assay [2] was inactive. The Potency entry in assay [4] was “inactive”.

For the molecule `O=C(N/N=C/c1ccccc1O)c1ccncc1`, the molecule was called inactive in assay [1] and in assay [2]. The Potency entry in assay [3] and in assay [4] was “inactive” each time.

Regarding `CCCCOc1cc(C(=O)NCCN(CC)CC)c2ccccc2n1`, the result in assay [1] and in assay [2] was inactive. Further, the Potency entry in assay [3] and in assay [4] was “inactive” each time.

For the molecule `CCN(CC)CCOC(=O)C(c1ccccc1)C1CCCCC1` (stereo not drawn), the molecule was classed as inactive in assay [1] and in assay [2]. The Potency entry in assay [3] and in assay [4] was “inactive” in each case.

With `NC(CS)C(=O)O` (stereo not drawn), the molecule was called inactive in assay [1] and in assay [2]. Also, in assay [4], the Potency result is “inactive”.

For `CNCCC=C1c2ccccc2CCc2ccccc21`, the call in assay [1] and in assay [2] was inactive. Besides, the Potency result in assay [4] was “inactive”.

Consider `C[C@H]1C[C@H]2[C@@H]3CCC4=CC(=O)C=C[C@]4(C)[C@@]3(Cl)[C@@H](O)C[C@]2(C)[C@@]1(O)C(=O)CO`, for which the result in assay [1] and in assay [2] was inactive. Further, the Potency entry in assay [4] is “inactive”.

Regarding `C=C1C[C@H]2[C@@H]3C=C(C)C4=CC(=O)CC[C@]4(C)[C@H]3CC[C@]2(C)[C@@]1(OC(C)=O)C(C)=O`, the molecule was called inactive in assay [1] and in assay [2]. Moreover, the Potency result in assay [4] is “inactive”.

Take `Cc1ncc(CSSCc2cnc(C)c(O)c2CO)c(CO)c1O`: the call in assay [1] and in assay [2] was inactive. Further, in assay [4], the Potency result is “inactive”.

In the case of `CCn1cc(C(=O)O)c(=O)c2cnc(N3CCCC3)nc21`, the results for the activity change, negative = inhibition in assay [1] and in assay [2] were -4.24% [at 9.06 µM] (inactive) and 4.3% [at 9.06 µM] (inactive), respectively. Further, the Potency result in assay [4] was “inactive”.

With `OC(CCN1CCCCC1)(c1ccccc1)c1ccccc1`, the molecule was classed as inactive in assay [1] and in assay [2]. For the same molecule, the Potency entry in assay [4] was “inactive”.

Take `O=C(O)CCCCC(=O)O`: the molecule was called inactive in assay [1] and in assay [2]. Further, the Potency result in assay [3] and in assay [4] was “inactive” in each case.

On to `C[C@H](CCC(=O)O)[C@H]1CC[C@H]2[C@@H]3C(=O)C[C@@H]4CC(=O)CC[C@]4(C)[C@H]3CC(=O)[C@]12C`, for which the result in assay [1] and in assay [2] was inactive. The Potency result in assay [4] was “inactive”.

In the case of `CCCOC(C(=O)OC1CCN(C)CC1)(c1ccccc1)c1ccccc1`, the outcome in assay [1] and in assay [2] was inactive. Further, the Potency entry in assay [3] and in assay [4] was “inactive” in each case.

With `C#C[C@]1(O)CC[C@H]2[C@@H]3CCc4cc(OC5CCCC5)ccc4[C@H]3CC[C@@]21C`, the molecule was called inactive in assay [1] and in assay [2]. Besides, the Potency entry in assay [3] and in assay [4] was “inactive” in each case.
